Among the data in PMC11006913 are binding signal values, retold here.

Test in all cases: PBM; 200 nM protein, PBS
Holding throughout (conditions): dsDNA, one strand shown

Assay [1] addresses HESX1 (Homo sapiens, UniProt Q9UBX0 95-180, R165K).
Assay [2] concerns the target SHOX (Homo sapiens, UniProt O15266 103-189).
Assay [3] has as its target HESX1 (Homo sapiens, UniProt Q9UBX0 95-180).
Assay [4] deals with ALX3 (Homo sapiens, UniProt O95076 139-225, N203Q).
In assay [5] the target is SHOX (Homo sapiens, UniProt O15266 103-189, R173C).
Assay [6] deals with ALX3 (Homo sapiens, UniProt O95076 139-225).
For assay [7], the target named is HESX1 (Homo sapiens, UniProt Q9UBX0 95-180, R109Q).
The target in assay [8] is ALX3 (Homo sapiens, UniProt O95076 139-225, L168Q).
Assay [9] deals with HESX1 (Homo sapiens, UniProt Q9UBX0 95-180, P111T).
Assay [10] addresses ALX3 (Homo sapiens, UniProt O95076 139-225, L168V).
The target of assay [11] is HESX1 (Homo sapiens, UniProt Q9UBX0 95-180, F115L).
Assay [12] addresses ALX3 (Homo sapiens, UniProt O95076 139-225, N203S).
In a further assay the target is ALX4 (Homo sapiens, UniProt Q9H161 200-286, Q225E).
A further assay has as its target MSX2 (Homo sapiens, UniProt P35548 130-214, R199I).
Assay [13] has as its target ALX1 (Homo sapiens, UniProt Q15699 118-204, L144V).
For assay [14], the target named is ALX1 (Homo sapiens, UniProt Q15699 118-204, L144R).
For assay [15], the target named is PROP1 (Homo sapiens, UniProt O75360 56-141).
Assay [16] addresses PROP1 (Homo sapiens, UniProt O75360 56-141, R99H).
Assay [17] addresses PROP1 (Homo sapiens, UniProt O75360 56-141, F88S).
In assay [18] the target is ALX1 (Homo sapiens, UniProt Q15699 118-204).
Chain of ALX1 (Homo sapiens, UniProt Q15699 118-204) (Q15699 118-204): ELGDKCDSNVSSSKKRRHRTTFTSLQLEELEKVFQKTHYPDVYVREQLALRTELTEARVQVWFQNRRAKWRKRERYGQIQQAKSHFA

Chain of HESX1 (Homo sapiens, UniProt Q9UBX0 95-180) (Q9UBX0 95-180): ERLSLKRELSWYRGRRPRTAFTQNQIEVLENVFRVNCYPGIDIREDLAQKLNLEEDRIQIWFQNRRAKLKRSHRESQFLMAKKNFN
Chain of ALX3 (Homo sapiens, UniProt O95076 139-225, L168Q) (O95076 139-225 L168Q): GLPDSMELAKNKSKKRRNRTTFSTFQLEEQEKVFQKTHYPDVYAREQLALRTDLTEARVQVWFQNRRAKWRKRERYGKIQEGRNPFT
Chain of SHOX (Homo sapiens, UniProt O15266 103-189, R173C) (O15266 103-189 R173C): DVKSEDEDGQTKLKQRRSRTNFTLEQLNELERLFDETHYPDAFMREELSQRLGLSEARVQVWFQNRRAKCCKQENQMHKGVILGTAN
Chain of HESX1 (Homo sapiens, UniProt Q9UBX0 95-180, R109Q) (Q9UBX0 95-180 R109Q): as the sequence (Q9UBX0 95-180) above, with R15Q counted along it
Chain of HESX1 (Homo sapiens, UniProt Q9UBX0 95-180, P111T) (Q9UBX0 95-180 P111T): as the sequence (Q9UBX0 95-180) above, with P17T counted along it
Chain of PROP1 (Homo sapiens, UniProt O75360 56-141, R99H) (O75360 56-141 R99H): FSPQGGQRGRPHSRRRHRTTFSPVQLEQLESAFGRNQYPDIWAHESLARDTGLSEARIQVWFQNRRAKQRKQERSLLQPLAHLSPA
Chain of HESX1 (Homo sapiens, UniProt Q9UBX0 95-180, F115L) (Q9UBX0 95-180 F115L): as the sequence (Q9UBX0 95-180) above, with F21L counted along it
Chain of ALX3 (Homo sapiens, UniProt O95076 139-225, N203S) (O95076 139-225 N203S): as the sequence (O95076 139-225 L168Q) above, with Q30L, N65S counted along it
Chain of ALX3 (Homo sapiens, UniProt O95076 139-225, N203Q) (O95076 139-225 N203Q): as the sequence (O95076 139-225 L168Q) above, with Q30L, N65Q counted along it
Chain of ALX3 (Homo sapiens, UniProt O95076 139-225) (O95076 139-225): as the sequence (O95076 139-225 L168Q) above, with Q30L counted along it
Chain of ALX1 (Homo sapiens, UniProt Q15699 118-204, L144R) (Q15699 118-204 L144R): as the sequence (Q15699 118-204) above, with L27R counted along it
Chain of ALX4 (Q9H161 200-286 Q225E): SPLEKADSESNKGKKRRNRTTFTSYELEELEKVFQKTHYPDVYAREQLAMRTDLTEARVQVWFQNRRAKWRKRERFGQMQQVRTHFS
Chain of ALX1 (Homo sapiens, UniProt Q15699 118-204, L144V) (Q15699 118-204 L144V): as the sequence (Q15699 118-204) above, with L27V counted along it
Chain of PROP1 (Homo sapiens, UniProt O75360 56-141) (O75360 56-141): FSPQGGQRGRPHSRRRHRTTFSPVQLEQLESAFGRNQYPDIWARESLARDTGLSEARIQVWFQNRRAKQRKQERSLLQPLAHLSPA
Chain of MSX2 (P35548 130-214 R199I): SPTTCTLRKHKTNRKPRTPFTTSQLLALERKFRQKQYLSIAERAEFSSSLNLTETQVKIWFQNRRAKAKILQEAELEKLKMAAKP
Chain of HESX1 (Homo sapiens, UniProt Q9UBX0 95-180, R165K) (Q9UBX0 95-180 R165K): as the sequence (Q9UBX0 95-180) above, with R71K counted along it
Chain of ALX3 (Homo sapiens, UniProt O95076 139-225, L168V) (O95076 139-225 L168V): as the sequence (O95076 139-225 L168Q) above, with Q30V counted along it
Chain of PROP1 (Homo sapiens, UniProt O75360 56-141, F88S) (O75360 56-141 F88S): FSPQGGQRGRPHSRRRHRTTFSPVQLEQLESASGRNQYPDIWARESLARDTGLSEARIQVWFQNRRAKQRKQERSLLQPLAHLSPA
Chain of SHOX (Homo sapiens, UniProt O15266 103-189) (O15266 103-189): as the sequence (O15266 103-189 R173C) above, with C71R counted along it

For CCCCGGCG, the binding signal in the assay with HESX1 [1] is 6.58 upbm affinity estimate (log intensity, higher = more binding, comparable within an allelic series); with SHOX [2] it was 6.85 upbm affinity estimate (log intensity, higher = more binding, comparable within an allelic series); in the assay with HESX1 [3], 6.57 upbm affinity estimate (log intensity, higher = more binding, comparable within an allelic series); in the assay with ALX3 [4] it was 7.82 upbm affinity estimate (log intensity, higher = more binding, comparable within an allelic series); with SHOX [5], 7.05 upbm affinity estimate (log intensity, higher = more binding, comparable within an allelic series); with ALX3 [6], 7.76 upbm affinity estimate (log intensity, higher = more binding, comparable within an allelic series). The binding signal with HESX1 [7] is 6.61 upbm affinity estimate (log intensity, higher = more binding, comparable within an allelic series); with ALX3 [8] it was 7.73 upbm affinity estimate (log intensity, higher = more binding, comparable within an allelic series); with HESX1 [9], 6.61 upbm affinity estimate (log intensity, higher = more binding, comparable within an allelic series); with ALX3 [10], 7.68 upbm affinity estimate (log intensity, higher = more binding, comparable within an allelic series); with HESX1 [11], 6.51 upbm affinity estimate (log intensity, higher = more binding, comparable within an allelic series); with ALX3 [12], 7.81 upbm affinity estimate (log intensity, higher = more binding, comparable within an allelic series).

For the sequence CCAATTAA, the binding signal was 13.6 upbm affinity estimate (log intensity, higher = more binding, comparable within an allelic series) with HESX1 [1]; 12.7 upbm affinity estimate (log intensity, higher = more binding, comparable within an allelic series) in the assay with SHOX [2]; 14.1 upbm affinity estimate (log intensity, higher = more binding, comparable within an allelic series) with ALX4; 13.5 upbm affinity estimate (log intensity, higher = more binding, comparable within an allelic series) with HESX1 [3]; 13.3 upbm affinity estimate (log intensity, higher = more binding, comparable within an allelic series) with MSX2; 12.2 upbm affinity estimate (log intensity, higher = more binding, comparable within an allelic series) with ALX1 [13]. Also, the binding signal with ALX3 [4] is 8.51 upbm affinity estimate (log intensity, higher = more binding, comparable within an allelic series); with SHOX [5], 10.3 upbm affinity estimate (log intensity, higher = more binding, comparable within an allelic series); with ALX1 [14], 11.9 upbm affinity estimate (log intensity, higher = more binding, comparable within an allelic series); with ALX3 [6] it was 12.9 upbm affinity estimate (log intensity, higher = more binding, comparable within an allelic series); in the assay with PROP1 [15] it was 12 upbm affinity estimate (log intensity, higher = more binding, comparable within an allelic series); in the assay with HESX1 [7], 10.8 upbm affinity estimate (log intensity, higher = more binding, comparable within an allelic series). In addition, the binding signal with PROP1 [16] is 12.2 upbm affinity estimate (log intensity, higher = more binding, comparable within an allelic series); in the assay with ALX3 [8], 11.2 upbm affinity estimate (log intensity, higher = more binding, comparable within an allelic series); with HESX1 [9], 12.2 upbm affinity estimate (log intensity, higher = more binding, comparable within an allelic series); in the assay with ALX3 [10], 10.8 upbm affinity estimate (log intensity, higher = more binding, comparable within an allelic series); with PROP1 [17], 7.84 upbm affinity estimate (log intensity, higher = more binding, comparable within an allelic series); in the assay with HESX1 [11], 8.43 upbm affinity estimate (log intensity, higher = more binding, comparable within an allelic series). The binding signal in the assay with ALX1 [18] is 12.8 upbm affinity estimate (log intensity, higher = more binding, comparable within an allelic series); in the assay with ALX3 [12], 8.7 upbm affinity estimate (log intensity, higher = more binding, comparable within an allelic series).

Regarding ACTAATTG, the binding signal is 13 upbm affinity estimate (log intensity, higher = more binding, comparable within an allelic series) in the assay with HESX1 [1]; 12.3 upbm affinity estimate (log intensity, higher = more binding, comparable within an allelic series) with SHOX [2]; 13.4 upbm affinity estimate (log intensity, higher = more binding, comparable within an allelic series) in the assay with ALX4; 13 upbm affinity estimate (log intensity, higher = more binding, comparable within an allelic series) with HESX1 [3]; 13.1 upbm affinity estimate (log intensity, higher = more binding, comparable within an allelic series) in the assay with MSX2; 11.9 upbm affinity estimate (log intensity, higher = more binding, comparable within an allelic series) with ALX1 [13]. Besides, the binding signal with ALX3 [4] is 8.32 upbm affinity estimate (log intensity, higher = more binding, comparable within an allelic series); with SHOX [5], 9.68 upbm affinity estimate (log intensity, higher = more binding, comparable within an allelic series); with ALX1 [14] it was 11.5 upbm affinity estimate (log intensity, higher = more binding, comparable within an allelic series); with ALX3 [6], 12.5 upbm affinity estimate (log intensity, higher = more binding, comparable within an allelic series); with PROP1 [15] it was 11.5 upbm affinity estimate (log intensity, higher = more binding, comparable within an allelic series); in the assay with HESX1 [7] it was 9.82 upbm affinity estimate (log intensity, higher = more binding, comparable within an allelic series). For the same sequence, the binding signal in the assay with PROP1 [16] is 11.9 upbm affinity estimate (log intensity, higher = more binding, comparable within an allelic series); with ALX3 [8], 10.8 upbm affinity estimate (log intensity, higher = more binding, comparable within an allelic series); with HESX1 [9], 11.6 upbm affinity estimate (log intensity, higher = more binding, comparable within an allelic series); in the assay with ALX3 [10] it was 10.2 upbm affinity estimate (log intensity, higher = more binding, comparable within an allelic series); in the assay with PROP1 [17], 7.65 upbm affinity estimate (log intensity, higher = more binding, comparable within an allelic series); with HESX1 [11], 7.98 upbm affinity estimate (log intensity, higher = more binding, comparable within an allelic series). Further, the binding signal was 12.6 upbm affinity estimate (log intensity, higher = more binding, comparable within an allelic series) in the assay with ALX1 [18] and 8.46 upbm affinity estimate (log intensity, higher = more binding, comparable within an allelic series) with ALX3 [12].

As to AATTAACA, the binding signal is 11.9 upbm affinity estimate (log intensity, higher = more binding, comparable within an allelic series) with HESX1 [1]; 11.9 upbm affinity estimate (log intensity, higher = more binding, comparable within an allelic series) with SHOX [2]; 13.2 upbm affinity estimate (log intensity, higher = more binding, comparable within an allelic series) with ALX4; 12 upbm affinity estimate (log intensity, higher = more binding, comparable within an allelic series) with HESX1 [3]; 12.4 upbm affinity estimate (log intensity, higher = more binding, comparable within an allelic series) in the assay with MSX2; 11.7 upbm affinity estimate (log intensity, higher = more binding, comparable within an allelic series) with ALX1 [13]. Besides, the binding signal in the assay with ALX3 [4] was 8.55 upbm affinity estimate (log intensity, higher = more binding, comparable within an allelic series); with SHOX [5], 9.76 upbm affinity estimate (log intensity, higher = more binding, comparable within an allelic series); with ALX1 [14], 11.3 upbm affinity estimate (log intensity, higher = more binding, comparable within an allelic series); with ALX3 [6], 12.5 upbm affinity estimate (log intensity, higher = more binding, comparable within an allelic series); with PROP1 [15], 11.3 upbm affinity estimate (log intensity, higher = more binding, comparable within an allelic series); in the assay with HESX1 [7], 9.41 upbm affinity estimate (log intensity, higher = more binding, comparable within an allelic series). Also, the binding signal in the assay with PROP1 [16] is 11.1 upbm affinity estimate (log intensity, higher = more binding, comparable within an allelic series); with ALX3 [8], 10.6 upbm affinity estimate (log intensity, higher = more binding, comparable within an allelic series); with HESX1 [9], 10.7 upbm affinity estimate (log intensity, higher = more binding, comparable within an allelic series); with ALX3 [10], 10.2 upbm affinity estimate (log intensity, higher = more binding, comparable within an allelic series); with PROP1 [17], 7.88 upbm affinity estimate (log intensity, higher = more binding, comparable within an allelic series); with HESX1 [11], 8.02 upbm affinity estimate (log intensity, higher = more binding, comparable within an allelic series). The binding signal in the assay with ALX1 [18] is 12.4 upbm affinity estimate (log intensity, higher = more binding, comparable within an allelic series); with ALX3 [12] it was 8.67 upbm affinity estimate (log intensity, higher = more binding, comparable within an allelic series).
